# According to PubChem BioAssay (EPA / NIEHS):
# Inconclusive results are not listed. Some structures have more than one record in an assay (separate samples or runs), and their calls can disagree. Activity calls are given as the source filed them. The calls were made as follows: active = hit-call score of the fitted dose curve at least 0.9, where 1 is the maximum; inconclusive = response in the unintended direction; inactive = score below 0.9.
# Key:
# PPP2CA (gene 5515) = PPP2CA (gene 5515) (UniProt P67775); test: NVS_ENZ_hPPP2CA: NovaScreen (NVS) Enzymatic Assay for human Protein Phosphatase 2 Aatalytic subunit Alpha (PPP2CA) (AID 2283199)
# Method in brief: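 Recombinant human PPP2CA with fluorescent substrate; product separated from substrate by electrophoretic mobility shift, read 1.33 h after dosing. Duplicate single-point at 25 uM, then singleton concentration-response up to 50 uM; loss of signal versus DMSO.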
# [1] = target: rat Adenylate Cyclase, Forskolin Stimulated, Adcy5 (gene 64532) (UniProt Q04400); test: NVS_ENZ_rACFSKBinding: NovaScreen (NVS) Enzymatic Assay for rat Adenylate Cyclase, Forskolin Stimulated (AID 2283232)
# Sequence of rat Adenylate Cyclase, Forskolin Stimulated, Adcy5 (gene 64532) (Q04400 whole entry, looked up): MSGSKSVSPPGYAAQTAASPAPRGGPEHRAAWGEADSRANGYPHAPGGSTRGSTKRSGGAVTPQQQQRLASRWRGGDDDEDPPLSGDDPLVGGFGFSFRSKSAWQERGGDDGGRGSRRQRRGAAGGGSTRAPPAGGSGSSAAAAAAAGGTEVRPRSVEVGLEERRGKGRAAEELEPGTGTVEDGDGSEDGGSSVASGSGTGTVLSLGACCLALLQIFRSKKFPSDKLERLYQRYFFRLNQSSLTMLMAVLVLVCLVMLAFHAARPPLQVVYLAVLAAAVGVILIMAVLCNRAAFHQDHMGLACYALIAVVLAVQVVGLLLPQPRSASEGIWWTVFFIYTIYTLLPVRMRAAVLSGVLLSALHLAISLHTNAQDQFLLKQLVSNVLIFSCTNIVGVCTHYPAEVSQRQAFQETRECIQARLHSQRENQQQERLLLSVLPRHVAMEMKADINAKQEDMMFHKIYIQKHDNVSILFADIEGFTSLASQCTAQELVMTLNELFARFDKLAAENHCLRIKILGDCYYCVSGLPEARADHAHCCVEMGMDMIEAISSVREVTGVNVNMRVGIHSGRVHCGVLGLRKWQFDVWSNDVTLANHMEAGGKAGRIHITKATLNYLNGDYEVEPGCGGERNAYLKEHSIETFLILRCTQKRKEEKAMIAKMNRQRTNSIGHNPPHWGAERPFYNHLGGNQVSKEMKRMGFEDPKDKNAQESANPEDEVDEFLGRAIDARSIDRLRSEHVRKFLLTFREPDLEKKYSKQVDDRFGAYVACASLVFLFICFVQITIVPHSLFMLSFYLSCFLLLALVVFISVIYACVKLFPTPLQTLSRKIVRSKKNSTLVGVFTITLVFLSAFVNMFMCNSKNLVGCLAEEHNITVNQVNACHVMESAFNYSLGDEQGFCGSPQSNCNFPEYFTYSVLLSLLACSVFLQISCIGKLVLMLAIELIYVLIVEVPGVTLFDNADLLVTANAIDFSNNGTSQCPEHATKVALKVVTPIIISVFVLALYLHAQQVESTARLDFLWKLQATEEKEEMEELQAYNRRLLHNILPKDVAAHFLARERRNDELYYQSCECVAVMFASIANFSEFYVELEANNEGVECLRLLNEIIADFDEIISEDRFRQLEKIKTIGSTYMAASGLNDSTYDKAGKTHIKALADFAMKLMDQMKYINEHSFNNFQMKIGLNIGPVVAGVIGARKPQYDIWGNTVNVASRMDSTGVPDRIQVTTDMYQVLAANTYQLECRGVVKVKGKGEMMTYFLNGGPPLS
# Method in brief: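 Rat forebrain membrane preparation, cell-free, read 1 h after dosing by filter-based scintillation counting. Primary screen in duplicate at 25 uM; actives (e.g. ≥30% inhibition) rerun in concentration-response up to 50 uM; fit versus DMSO.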
# [2] = target: rat Acetylcholinesterase (AChE), Ache (gene 83817) (UniProt P37136); test: NVS_ENZ_rAChE: NovaScreen (NVS) Enzymatic Assay for rat Acetylcholinesterase (AChE) (AID 2283233)
# Sequence of rat Acetylcholinesterase (AChE), Ache (gene 83817) (P37136 whole entry, looked up): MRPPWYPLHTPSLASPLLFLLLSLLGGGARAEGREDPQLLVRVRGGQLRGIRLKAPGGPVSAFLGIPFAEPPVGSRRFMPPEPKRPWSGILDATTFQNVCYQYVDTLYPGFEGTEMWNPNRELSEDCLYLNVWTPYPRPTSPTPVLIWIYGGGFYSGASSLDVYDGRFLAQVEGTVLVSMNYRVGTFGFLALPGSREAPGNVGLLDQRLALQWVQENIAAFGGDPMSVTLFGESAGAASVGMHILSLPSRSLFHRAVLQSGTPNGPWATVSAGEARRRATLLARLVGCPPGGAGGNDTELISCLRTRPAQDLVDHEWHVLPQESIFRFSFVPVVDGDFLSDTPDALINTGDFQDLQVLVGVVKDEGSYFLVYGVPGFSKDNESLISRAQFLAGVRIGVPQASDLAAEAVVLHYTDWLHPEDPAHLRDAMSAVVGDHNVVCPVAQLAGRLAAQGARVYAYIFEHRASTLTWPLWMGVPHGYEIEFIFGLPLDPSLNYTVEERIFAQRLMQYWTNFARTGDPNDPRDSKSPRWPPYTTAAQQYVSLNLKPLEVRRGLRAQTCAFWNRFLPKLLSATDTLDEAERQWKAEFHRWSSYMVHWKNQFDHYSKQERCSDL
# Method in brief: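 Rat brain membrane acetylcholinesterase activity measured colorimetrically 0.33 h after compound addition, loss of signal relative to DMSO. Primary screen in duplicate at 25 uM; actives re-run as concentration-response with 50 uM top concentration.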
# [3] = target: rat Monoamine Oxidase, MAO-B, Central (MAOBC), Maob (gene 25750) (UniProt P19643); test: NVS_ENZ_rMAOBC: NovaScreen (NVS) Enzymatic Assay for rat Monoamine Oxidase, MAO-B, Central (MAOBC) (AID 2283238)
# Sequence of rat Monoamine Oxidase, MAO-B, Central (MAOBC), Maob (gene 25750) (P19643 whole entry, looked up): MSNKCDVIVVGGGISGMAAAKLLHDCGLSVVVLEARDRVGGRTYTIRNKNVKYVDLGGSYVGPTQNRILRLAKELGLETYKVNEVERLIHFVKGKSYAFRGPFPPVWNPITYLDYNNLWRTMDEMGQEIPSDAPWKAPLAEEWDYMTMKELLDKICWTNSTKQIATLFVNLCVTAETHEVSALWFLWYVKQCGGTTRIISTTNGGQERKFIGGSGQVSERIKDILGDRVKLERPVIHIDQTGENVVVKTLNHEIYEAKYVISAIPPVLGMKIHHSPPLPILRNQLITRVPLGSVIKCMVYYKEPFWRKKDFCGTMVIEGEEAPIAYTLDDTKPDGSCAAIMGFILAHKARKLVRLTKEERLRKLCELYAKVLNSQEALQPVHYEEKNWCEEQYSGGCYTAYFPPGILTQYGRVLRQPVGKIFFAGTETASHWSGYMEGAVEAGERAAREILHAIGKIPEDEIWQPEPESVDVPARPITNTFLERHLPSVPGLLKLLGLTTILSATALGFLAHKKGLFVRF
# Method in brief: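 MAO-B activity in rat brain tissue preparation, cell-free, measured radiometrically by scintillation counting 1.17 h after dosing. Screened in duplicate at 25 uM; actives then in concentration-response up to 50 uM. Loss of signal versus DMSO scored.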
# [4] = target: rat Monoamine Oxidase, MAO-B, Peripheral (MAOBP), Maob (gene 25750) (UniProt P19643); test: NVS_ENZ_rMAOBP: NovaScreen (NVS) Enzymatic Assay for rat Monoamine Oxidase, MAO-B, Peripheral (MAOBP) (AID 2283242)
# Sequence of rat Monoamine Oxidase, MAO-B, Peripheral (MAOBP), Maob (gene 25750) (P19643 whole entry, looked up): as above
# [5] = test system: rat Monoamine Oxidase, MAO-A, Central (MAOAC), gene 29253; test: NVS_ENZ_rMAOAC: NovaScreen (NVS) Enzymatic Assay for rat Monoamine Oxidase, MAO-A, Central (MAOAC) (AID 2283243);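 also: potency refers to inhibition seen as signal drop below DMSO baseline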
# Method in brief: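 Rat brain tissue extract served as the cell-free enzyme source; activity was measured by radiometric scintillation counting 1.5 hours after compound addition. Loss of signal relative to DMSO baseline indicated inhibition; primary screen at 25 uM in duplicate.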
# [6] = target: human Neonicotinoid receptor (NNR), CHRNA2 (gene 1135) (UniProt Q15822); test: NVS_LGIC_hNNR_NBungSens: NovaScreen (NVS) Ligand-Gated Ion Channel Assay for human Neonicotinoid receptor (NNR) (AID 2283313)
# Sequence of human Neonicotinoid receptor (NNR), CHRNA2 (gene 1135) (Q15822 whole entry, looked up): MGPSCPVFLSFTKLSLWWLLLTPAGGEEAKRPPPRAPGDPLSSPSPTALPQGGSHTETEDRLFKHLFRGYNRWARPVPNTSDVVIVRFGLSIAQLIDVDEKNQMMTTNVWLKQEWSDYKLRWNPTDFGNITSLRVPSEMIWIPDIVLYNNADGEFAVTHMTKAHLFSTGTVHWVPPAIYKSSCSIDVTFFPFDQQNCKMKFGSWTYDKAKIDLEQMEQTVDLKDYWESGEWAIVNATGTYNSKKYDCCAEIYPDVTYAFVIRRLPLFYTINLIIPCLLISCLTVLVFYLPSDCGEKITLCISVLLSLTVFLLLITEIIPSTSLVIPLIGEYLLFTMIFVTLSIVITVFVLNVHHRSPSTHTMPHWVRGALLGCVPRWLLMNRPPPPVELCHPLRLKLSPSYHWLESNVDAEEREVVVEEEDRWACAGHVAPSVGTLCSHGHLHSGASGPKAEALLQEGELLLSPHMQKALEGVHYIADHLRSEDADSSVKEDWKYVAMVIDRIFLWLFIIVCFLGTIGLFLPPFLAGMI
# Method in brief: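 Radioligand displacement on human neuroblastoma membranes, 2 h, filter-based scintillation counting. Primary screen in duplicate at 25 uM; chemicals passing threshold (e.g. 30% inhibition) run singleton concentration-response to 50 uM; loss of binding fitted versus DMSO.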
# [7] = test system: rat Monoamine Oxidase, MAO-A, Peripheral (MAOAP), gene 29253; test: NVS_ENZ_rMAOAP: NovaScreen (NVS) Enzymatic Assay for rat Monoamine Oxidase, MAO-A, Peripheral (MAOAP) (AID 2283237)
# Method in brief: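 Rat liver mitochondrial membranes served as the MAO-A source, with enzyme activity measured by radiometric scintillation counting 1.17 hours after dosing. Loss of signal was fitted against DMSO; primary screen used 25 uM in duplicate, follow-up used concentration series.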
# [8] = target: human Protein Tyrosine Phosphatase Non-receptor Type 2 (PTPN2), PTPN2 (gene 5771) (UniProt P17706); test: NVS_ENZ_hPTPN2: NovaScreen (NVS) Enzymatic Assay for human Protein Tyrosine Phosphatase Non-receptor Type 2 (PTPN2) (AID 2283207)
# Sequence of human Protein Tyrosine Phosphatase Non-receptor Type 2 (PTPN2), PTPN2 (gene 5771) (P17706 whole entry, looked up): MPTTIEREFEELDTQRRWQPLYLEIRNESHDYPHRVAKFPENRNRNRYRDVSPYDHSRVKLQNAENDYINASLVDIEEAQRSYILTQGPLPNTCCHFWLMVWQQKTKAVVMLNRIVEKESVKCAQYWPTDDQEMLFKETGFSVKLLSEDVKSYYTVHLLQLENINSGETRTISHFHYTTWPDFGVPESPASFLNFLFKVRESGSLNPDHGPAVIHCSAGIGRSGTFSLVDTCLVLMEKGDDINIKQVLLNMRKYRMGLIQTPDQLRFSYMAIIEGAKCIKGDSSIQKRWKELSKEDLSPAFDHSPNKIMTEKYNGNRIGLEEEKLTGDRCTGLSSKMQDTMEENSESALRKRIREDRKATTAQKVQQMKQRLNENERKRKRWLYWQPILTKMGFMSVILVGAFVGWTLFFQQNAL
# Method in brief: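 Cell-free recombinant enzyme with fluorescent substrate, product separated by electrophoretic mobility shift; read 1 h after dosing. Primary screen single concentration (25 uM) in duplicate; actives followed in concentration series; loss of signal versus DMSO.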
# [9] = target: Voltage-dependent N-type calcium channel subunit alpha-1B (Rattus norvegicus) (UniProt Q02294); test: NVS_IC_rCaChN: NovaScreen (NVS) Ion Channel Assay for rat Calcium Channel, Type N (CaChN) (AID 2283317)
# [10] = target: Norway rat Vesicular Monoamine Transporter (VMAT2), neurotransmitter transporter, Slc18a2 (gene 25549) (UniProt Q01827); test: NVS_TR_rVMAT2: NovaScreen (NVS) Transporter Assay for Norway rat Vesicular Monoamine Transporter (VMAT2), neurotransmitter transporter (AID 2283376);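 also: actives lower the bound radioligand signal below the DMSO level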
# Sequence of Norway rat Vesicular Monoamine Transporter (VMAT2), neurotransmitter transporter, Slc18a2 (gene 25549) (Q01827 whole entry, looked up): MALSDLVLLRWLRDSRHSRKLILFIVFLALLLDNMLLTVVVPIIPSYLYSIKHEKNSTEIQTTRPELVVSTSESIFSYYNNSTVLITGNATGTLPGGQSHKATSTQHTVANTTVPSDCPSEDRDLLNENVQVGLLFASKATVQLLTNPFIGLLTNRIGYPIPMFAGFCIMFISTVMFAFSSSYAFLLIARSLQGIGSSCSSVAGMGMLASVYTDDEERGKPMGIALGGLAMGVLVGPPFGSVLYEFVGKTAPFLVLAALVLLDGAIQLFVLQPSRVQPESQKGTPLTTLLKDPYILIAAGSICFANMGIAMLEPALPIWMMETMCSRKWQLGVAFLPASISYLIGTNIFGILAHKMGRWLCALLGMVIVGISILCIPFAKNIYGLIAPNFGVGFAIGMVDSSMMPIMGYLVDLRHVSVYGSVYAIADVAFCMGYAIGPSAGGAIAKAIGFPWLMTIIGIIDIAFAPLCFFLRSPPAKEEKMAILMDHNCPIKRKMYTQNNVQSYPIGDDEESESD
# Method in brief: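 Radioligand displacement binding on rat forebrain tissue preparation, filter-based scintillation read-out 1 hour after dosing. Primary screen in duplicate at 25 uM, then concentration series for actives; loss of signal versus DMSO.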
# [11] = target: human Phosphatase and Tensin Homolog (PTEN), PTEN (gene 5728) (UniProt P60484); test: NVS_ENZ_hPTEN: NovaScreen (NVS) Enzymatic Assay for human Phosphatase and Tensin Homolog (PTEN) (AID 2283203)
# Sequence of human Phosphatase and Tensin Homolog (PTEN), PTEN (gene 5728) (P60484 whole entry, looked up): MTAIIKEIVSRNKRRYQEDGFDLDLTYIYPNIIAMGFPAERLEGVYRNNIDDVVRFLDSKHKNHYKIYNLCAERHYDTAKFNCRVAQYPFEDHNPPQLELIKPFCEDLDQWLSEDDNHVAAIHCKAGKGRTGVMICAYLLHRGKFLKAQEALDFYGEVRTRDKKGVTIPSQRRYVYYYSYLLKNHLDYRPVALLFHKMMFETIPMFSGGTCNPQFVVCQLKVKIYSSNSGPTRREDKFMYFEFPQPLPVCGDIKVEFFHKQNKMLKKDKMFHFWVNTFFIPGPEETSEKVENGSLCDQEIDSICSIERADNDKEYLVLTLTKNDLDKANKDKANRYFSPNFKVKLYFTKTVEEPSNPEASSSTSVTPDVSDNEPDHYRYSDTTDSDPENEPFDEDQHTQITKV
# Method in brief: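 Cell-free recombinant human PTEN with fluorescent substrate; product separated by electrophoretic mobility shift and read by fluorescence 1 h after dosing. Primary screen in duplicate at 25 uM, actives followed in concentration series versus DMSO.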
# [12] = test system: guinea pig Atrionatriuretic Peptide Receptor A (ANPA), gene 100135578; test: NVS_GPCR_gANPA: NovaScreen (NVS) G Protein-Coupled Receptor Assay for guinea pig Atrionatriuretic Peptide Receptor A (ANPA) (AID 2283291)
# Method in brief: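 Radioligand binding to guinea pig cerebellar membranes was measured after 1 h by filter-based scintillation counting. Chemicals were tested in duplicate at 25 uM, with hits run in concentration-response to a maximum of 50 uM. Binding loss was fitted against DMSO.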
# [13] = target: rat Oxytocin Receptor (OXT), Oxtr (gene 25342) (UniProt P70536); test: NVS_GPCR_rOXT: NovaScreen (NVS) G Protein-Coupled Receptor Assay for rat Oxytocin Receptor (OXT) (AID 2283330)
# Method in brief: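 Radioligand displacement on rat uterine membranes, 1 h incubation, filter-based scintillation counting. Chemicals were screened in duplicate at 25 uM, and those passing threshold were retested in concentration-response up to 50 uM. Loss of binding was fitted versus DMSO.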
# [14] = target: human Tyrosine Protein Kinase Receptor Tie-2 (Tie2), TEK (gene 7010) (UniProt Q02763); test: NVS_ENZ_hTie2: NovaScreen (NVS) Enzymatic Assay for human Tyrosine Protein Kinase Receptor Tie-2 (Tie2) (AID 2283225)
# Method in brief: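 Recombinant human Tie2 kinase activity was read cell-free by fluorescence with electrophoretic mobility shift, 1 hour after dosing. The screen used 25 uM in duplicate, then concentration-response up to 50 uM. Signal loss was scored against DMSO.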
compound,measurement,setting,value
CC(=O)CC(c1ccccc1)c1c(O)c2ccccc2oc1=O (stereo not given),outcome,PPP2CA (gene 5515),inactive
O=P(OC(CCl)CCl)(OC(CCl)CCl)OC(CCl)CCl,outcome,[1],inactive
Cn1cnc2c1c(=O)[nH]c(=O)n2C,outcome,[2],inactive
O=c1[nH]c2ccc(S(=O)CCN3CCC(Cc4ccc(F)cc4)CC3)cc2o1 (stereo not given),AC50,[2],5.31 µM (active)
c1ccc(C(O[C@@H]2CCCN(CCc3ccc4c(c3)OCO4)C2)c2ccccc2)cc1,AC50,[3],14.9 µM (active)
same,AC50,[4],22 µM (active)
same,AC50,[5],20.5 µM (active)
COc1ccc([N+](=O)[O-])cc1N,AC50,[3],25 µM (active)
CCCCCCCCCCCC[N+](C)(C)C,outcome,[2],inactive
same,AC50,[3],9.12 µM (active)
same,AC50,[5],25 µM (active)
same,AC50,[6],13.3 µM (active)
Nc1cccc(N)c1,outcome,[7],inactive
same,AC50,[5],4.33 µM (active)
COc1cc(C(C)C)c2c(c1)S(=O)(=O)N(COc1cc(=O)n3cccc(OCCN4CCCCC4)c3n1)C2=O,AC50,[2],6.25 µM (active)
C[C@]12CC[C@@H]3c4ccc(O)cc4CC[C@H]3[C@@H]1CCC2=O,outcome,[7],inactive
c1ccc2n[nH]nc2c1,outcome,[8],inactive
same,AC50,[3],25 µM (active)
same,outcome,[3],inactive
CN1CCN(Cc2cc(-c3ccc4[nH]c(=O)oc4c3)co2)[C@@H](c2ccc(F)cc2)C1,outcome,[2],inactive
same,AC50,[7],18.2 µM (active)
same,AC50,[3],10.6 µM (active)
same,AC50,[4],10.1 µM (active)
same,AC50,[5],22 µM (active)
CCCCCCCCCCCCCC[N+](C)(C)C,AC50,[2],21.3 µM (active)
same,AC50,[5],31.1 µM (active)
CC(C)CCCCCCOC(=O)C1CCCCC1C(=O)OCCCCCCC(C)C (stereo not given),outcome,[2],inactive
O=c1ccc2ccccc2o1,AC50,[7],6.56 µM (active)
same,AC50,[3],12.5 µM (active)
same,AC50,[4],13.5 µM (active)
NC(=O)Cn1c(=O)cc(CCN2CCN(c3nccc4sccc34)CC2)c2ccc(F)cc21,outcome,[2],inactive
Nc1ccc(N)c([N+](=O)[O-])c1,outcome,[2],inactive
CN[C@H]1CC[C@@H](c2ccc(Cl)c(Cl)c2)c2ccc(S(N)(=O)=O)cc21,AC50,[2],25 µM (active)
same,outcome,[9],inactive
O=C1OC2(c3cc(Br)c(O)c(Br)c3Oc3c2cc(Br)c(O)c3Br)c2c(Cl)c(Cl)c(Cl)c(Cl)c21,AC50,[2],2.75 µM (active)
O=C(O)c1cccc(C(=O)O)c1,outcome,[7],inactive
Nc1ccc(Nc2ccccc2)cc1,AC50,[1],39.6 µM (active)
same,AC50,[3],10.4 µM (active)
same,AC50,[10],8.65 µM (active)
Cc1occc(=O)c1O,outcome,[1],inactive
O=C1c2c(O)ccc(Nc3ccc(CCO)cc3)c2C(=O)c2c([N+](=O)[O-])ccc(O)c21,AC50,[2],1.91 µM (active)
same,outcome,[10],inactive
CN(CCOc1ccc(CC2SC(=O)NC2=O)cc1)c1ccccn1 (stereo not given),outcome,[11],inactive
same,AC50,[5],12.9 µM (active)
COCCOc1cc2cc(C(=O)NC3CCN(C(C)C)CC3)n(CC(=O)Nc3ccc(Cl)cn3)c2cn1,AC50,[2],19 µM (active)
same,outcome,[10],inactive
CCn1nc(C)c2c1C(=O)NCC(c1ccc(O)cc1)=N2,outcome,[2],inactive
same,AC50,[7],5.25 µM (active)
C#CC(O)CCC (stereo not given),AC50,[11],25 µM (active)
same,outcome,[5],inactive
CC[C@H]1CC[C@H](NCc2cc3c(cc2OC)[C@H]2C[C@H]2C(=O)N3C)[C@H](c2ccccc2)N1,AC50,[2],15.7 µM (active)
S=C(NC1CCCCC1)NC1CCCCC1,AC50,[2],17.2 µM (active)
Nc1ccc(S(=O)(=O)Nc2nccs2)cc1,outcome,[11],inactive
same,outcome,[10],inactive
O=NO,AC50,[7],33.9 µM (active)
CCCCCCCCCC,outcome,[2],inactive
same,outcome,[5],inactive
same,outcome,[12],inactive
same,outcome,[9],inactive
same,outcome,[13],inactive
CCOC(=O)c1ccc(C2CCC(NC[C@H](O)COc3ccc(O)c(NS(C)(=O)=O)c3)CC2)cc1 (stereo not given in full),AC50,[2],15 µM (active)
same,AC50,[3],10.2 µM (active)
OCCC(O)CO (stereo not given),AC50,[11],14.7 µM (active)
Cc1c(C(=O)O)c(O)cc2c1C(=O)c1c(O)c([C@@H]3O[C@H](CO)[C@@H](O)[C@H](O)[C@H]3O)c(O)c(O)c1C2=O,outcome,[7],inactive
O=c1c(O)c(-c2ccc(O)c(O)c2)oc2cc(O)cc(O)c12,AC50,[7],17.2 µM (active)
same,AC50,[5],9.38 µM (active)
C[C@]12C=CC(=O)C=C1CC[C@H]1[C@@H]3C[C@@H](O)[C@](O)(C(=O)CO)[C@@]3(C)C[C@H](O)[C@@]12F,outcome,[14],inactive
CCOC(=O)C1=NOC(c2ccccc2)(c2ccccc2)C1,outcome,[2],inactive
c1ccc(Oc2ccccc2)cc1,outcome,[2],inactive
OC[C@H]1O[C@@H]2O[C@H]3[C@H](O)[C@@H](O)[C@@H](O[C@H]4[C@H](O)[C@@H](O)[C@@H](O[C@H]5[C@H](O)[C@@H](O)[C@@H](O[C@H]6[C@H](O)[C@@H](O)[C@@H](O[C@H]7[C@H](O)[C@@H](O)[C@@H](O[C@H]1[C@H](O)[C@H]2O)O[C@@H]7CO)O[C@@H]6CO)O[C@@H]5CO)O[C@@H]4CO)O[C@@H]3CO,outcome,[8],inactive
